Results as given in PubChem BioAssay (Tox21).
Values joined by “and” are separate entries in the source; they are usually repeats but may differ in a detail not shown here. Equal values may be shown once. Inconclusive results are not listed. Some structures have more than one record in an assay (separate samples or runs), and their calls can disagree. Active and inactive are the calls of the source. Unless noted, calls follow the shape of the dose curve; as a rule, active = well fitted curve in the direction sought with a large enough effect in the repeat runs; inconclusive = weak or mixed curves; inactive = no such curve, though single readings can be large; an effect the other way counts as inactive or inconclusive.

Assays:
[1] = biological target: Aryl hydrocarbon receptor (Homo sapiens) (UniProt P35869); experiment: qHTS assay to identify small molecule that activate the aryl hydrocarbon receptor (AhR) signaling pathway (AID 743085); also: nearly all actives have a fitted effect of over 15% in size; also: potency is read from the fitted curve at half-maximal effect;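 as to activation: HG2L7.5c1 human HepG2 liver cells with stably integrated DRE-driven firefly reporter; series mostly up to about 70 µM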
Procedure, shortened: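 HepG2 cells (HG2L7.5c1) stably carrying a firefly luciferase reporter driven by 20 dioxin responsive elements were exposed to compound for 24 h at 37C after a 5 h settling period; luminescence rise (ONE-Glo) indicated activation.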

[2] = qHTS assay to identify small molecule that activate the aryl hydrocarbon receptor (AhR) signaling pathway - cell viability counter screen (AID 743086);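 also: HepG2 liver cells carrying the AhR DRE luciferase reporter; series mostly up to about 70 µM; nearly all actives have a fitted effect of over 45% in size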
Procedure, shortened: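 HepG2-AhR-luc (HG2L7.5c1) cells, 4000/well, were preincubated 5 h at 37C, exposed to compound in qHTS format for 24 hr at 37C, then given CellTiter-Fluor for 30 min; viability was read as fluorescence in the reporter wells.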

[3] = biological target: Peroxisome proliferator-activated receptor gamma (Homo sapiens) (UniProt P37231); experiment: qHTS assay to identify small molecule agonists of the peroxisome proliferator-activated receptor gamma (PPARg) signaling pathway (AID 743094; active = well fitted activation curve with a large enough effect in the signal ratio in the repeat runs, not every such curve was filed as active; the % refers to the signal ratio)
Procedure, shortened: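 Reporter activation was scored by fluorescence of cleaved LiveBLAzer B/G substrate (1 h, room temperature) in PPARg-bla HEK293H cells previously treated 17 h at 37C with DMSO-dissolved compounds.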

[4] = biological target: Peroxisome proliferator-activated receptor gamma (Homo sapiens) (UniProt P37231); experiment: qHTS assay to identify small molecule antagonists of the peroxisome proliferator-activated receptor gamma (PPARg) signaling pathway (AID 743191; calls by dose curve; also: nearly all actives have a fitted effect of over 30% in size; also: potency is read from the fitted curve at half-maximal effect)
Procedure, shortened: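 GeneBLAzer PPARg UAS-bla HEK293H cells carrying a UAS-driven beta-lactamase reporter were plated at 3000 cells/well, preincubated 5 h at 37C, then given compound for 17 h at 37C; LiveBLAzer B/G FRET substrate was read after 1 h at room temperature.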

[5] = qHTS assay to identify small molecule antagonists of the peroxisome proliferator-activated receptor gamma (PPARg) signaling pathway - cell viability counter screen (AID 743194); conditions: Potency: co-treated with 50 nM rosiglitazone; also: nearly all actives have a fitted effect of over 55% in size
Procedure, shortened: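 PPARg-UAS-bla HEK293H cells were plated, rested 5 h at 37 C, then treated with compounds plus rosiglitazone (50 nM final) for 17 h at 37 C; viability was then read by CellTiter-Glo luminescence after 30 min at room temperature.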

[6] = qHTS assay for small molecule agonists of the antioxidant response element (ARE) signaling pathway (AID 743202; active = well fitted activation curve with a large enough effect in the signal ratio in the repeat runs, not every such curve was filed as active; the % refers to the signal ratio; also: potency is read from the fitted curve at half-maximal effect)
Procedure, shortened: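 Steps: seed ARE-bla HepG2 cells (2,000/well); incubate 5 h at 37 C; add compounds by pin tool; incubate 16 h at 37 C; add FRET substrate; read fluorescence after 2 h at RT.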

[7] = qHTS assay for small molecule agonists of the antioxidant response element (ARE) signaling pathway - cell viability counter screen (AID 743203; calls by dose curve; also: nearly all actives have a fitted effect of over 55% in size)
Procedure, shortened: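 Viability counter screen: stably transfected ARE-bla HepG2 line, 16 hrs compound exposure at 37C/5% CO2, ATP-based CellTiter-Glo luminescence measured in the reporter wells.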

[8] = qHTS assay for small molecule activators of the heat shock response signaling pathway - cell viability counter screen (AID 743209); also: nearly all actives have a fitted effect of over 50% in size
Procedure, shortened: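 Viability of HSE-bla HeLa cells is measured with CellTiter-Glo in the wells already used for the reporter read. Compound exposure lasts 5 h at 37 C, and luminescence is read after 30 min at room temperature.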

[9] = qHTS assay for small molecule activators of the heat shock response signaling pathway (AID 743210; active = well fitted activation curve with a large enough effect in the signal ratio in the repeat runs, with a control signal flat, not every such curve was filed as active; the % refers to the signal ratio;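 also: HeLa cells with beta-lactamase reporter driven by heat shock elements; series mostly up to about 63 µM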)
Procedure, shortened: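 Activation of heat shock element-controlled beta-lactamase expression is measured in HeLa cells by LiveBLAzer FRET fluorescence, with compound exposure lasting 5 h at 37 C and substrate loading 2.5 h at room temperature.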

[10] = qHTS assay to identify small molecule agonists of the peroxisome proliferator-activated receptor delta (PPARd) signaling pathway - cell viability counter screen (AID 743211); also: nearly all actives have a fitted effect of over 55% in size
Procedure, shortened: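 PPARd-bla HEK293H cells (UAS-beta-lactamase reporter) were treated with compounds for 17 h at 37 C. Viability was then read in the same wells by CellTiter-Glo luminescence after 30 min at room temperature.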

Measured: Potency

Sequence of Aryl hydrocarbon receptor (Homo sapiens) (P35869 whole entry, looked up): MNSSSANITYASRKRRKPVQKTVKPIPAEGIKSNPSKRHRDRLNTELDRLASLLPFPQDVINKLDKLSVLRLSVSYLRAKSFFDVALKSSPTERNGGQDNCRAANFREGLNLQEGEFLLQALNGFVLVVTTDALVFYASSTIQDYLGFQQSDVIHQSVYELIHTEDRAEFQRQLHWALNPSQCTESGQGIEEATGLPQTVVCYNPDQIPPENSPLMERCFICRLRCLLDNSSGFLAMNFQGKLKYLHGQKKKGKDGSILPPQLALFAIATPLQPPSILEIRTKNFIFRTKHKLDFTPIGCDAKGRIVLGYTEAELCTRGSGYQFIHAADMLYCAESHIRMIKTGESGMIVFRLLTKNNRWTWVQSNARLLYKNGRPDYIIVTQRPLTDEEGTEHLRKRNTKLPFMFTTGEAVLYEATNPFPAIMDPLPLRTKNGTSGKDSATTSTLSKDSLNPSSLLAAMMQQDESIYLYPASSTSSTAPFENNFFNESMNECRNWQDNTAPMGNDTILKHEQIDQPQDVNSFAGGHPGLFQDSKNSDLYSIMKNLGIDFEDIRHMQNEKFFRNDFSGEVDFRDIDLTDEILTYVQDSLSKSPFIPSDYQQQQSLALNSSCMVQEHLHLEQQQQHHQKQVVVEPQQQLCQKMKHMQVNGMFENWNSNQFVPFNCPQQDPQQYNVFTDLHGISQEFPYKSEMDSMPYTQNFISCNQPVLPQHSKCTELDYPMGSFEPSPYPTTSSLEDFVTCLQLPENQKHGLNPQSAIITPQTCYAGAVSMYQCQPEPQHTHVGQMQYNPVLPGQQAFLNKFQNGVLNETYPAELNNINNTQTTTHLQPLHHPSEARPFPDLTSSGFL
Sequence of Peroxisome proliferator-activated receptor gamma (Homo sapiens) (P37231 whole entry, looked up): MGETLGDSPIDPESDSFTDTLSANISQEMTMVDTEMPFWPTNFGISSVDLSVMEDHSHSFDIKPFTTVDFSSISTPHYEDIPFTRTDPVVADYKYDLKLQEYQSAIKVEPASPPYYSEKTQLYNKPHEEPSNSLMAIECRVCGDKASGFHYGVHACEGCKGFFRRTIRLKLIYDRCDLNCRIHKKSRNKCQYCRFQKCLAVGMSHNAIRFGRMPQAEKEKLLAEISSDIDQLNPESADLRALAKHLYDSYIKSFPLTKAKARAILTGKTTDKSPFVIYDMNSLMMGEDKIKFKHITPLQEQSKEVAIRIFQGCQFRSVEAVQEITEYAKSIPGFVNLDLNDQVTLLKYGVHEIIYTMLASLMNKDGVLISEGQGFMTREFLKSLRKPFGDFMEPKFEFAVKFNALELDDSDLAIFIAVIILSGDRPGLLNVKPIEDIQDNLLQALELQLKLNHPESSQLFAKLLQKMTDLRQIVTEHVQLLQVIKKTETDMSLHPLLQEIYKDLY

COP(=O)(O)OC
inactive: all assays above

COc1ccc(C=O)cc1O
inactive: all assays above

BrCc1ccc(Br)cc1
inactive: all assays above

N=C(N)[Se]
inactive: all assays above

CCC(=O)OC1(c2ccccc2)CCN(C)CC1
inactive: all assays above

C#CCOC(=O)/C=C(C)/C=C/CC(C)CCCC(C)C (stereo not drawn)
inactive: all assays above

C=CCN1CC[C@]23CCCC[C@H]2[C@H]1Cc1ccc(O)cc13
inactive: all assays above

BrCC1CO1 (stereo not drawn)
inactive: all assays above

C=C(C)[C@H]1CN[C@H](C(=O)O)[C@H]1CC(=O)O
inactive: all assays above

NC(=O)OCCCc1ccccc1
inactive: all assays above

CCOC(=O)CC(SP(=S)(OC)OC)C(=O)OCC (stereo not drawn)
inactive and 33.1 µM (active): [1]
active: [6] 6.86 µM
not listed: [9] | [10]
inactive: all other assays above

O=c1[nH]oc2c1CCNC2
inactive: all assays above

CCCCCCCCSC(=O)Oc1cc(Cl)nnc1-c1ccccc1
active: [4] 43.6 µM
inactive: all other assays above

CCOP(=S)(OCC)SCCl
inactive: all assays above

CCNP(=S)(OC)O/C(C)=C/C(=O)OC(C)C (stereo not drawn)
active: [1] 4.86 µM
inactive: all other assays above

CN(C)CCc1c[nH]c2cccc(OP(=O)(O)O)c12
inactive: all assays above

C=CCc1cc(OC)c2c(c1)OCO2
inactive: all assays above

CCC1(c2cccc(O)c2)CCCCN(C)C1 (stereo not drawn)
inactive: all assays above

CCC(=O)c1ccc(Cl)cc1
inactive: all assays above

CC(Cl)(Cl)Cl
inactive: all assays above

COc1cccc([C@@]2(O)CCCC[C@@H]2CN(C)C)c1
inactive: all assays above

O=C(O)C(Br)(Br)Br
active: [6] 5.44 µM
inactive: all other assays above

COC(=O)c1ccc(CBr)cc1
inactive: all assays above

CC(C)(C)C(=O)Cl
inactive: all assays above

NCCOS(=O)(=O)O
inactive: all assays above
